Assay results reported in the supplement of paper PMC11732987, “Enantioselective OTUD7B fragment discovery through chemoproteomics screening and high-throughput optimisation” (Communications Chemistry, 2025).

How the values were obtained:
Test in all cases: log2 ratio of Biotin-Ahx-Ub-VS probe labelling (fragment/DMSO); higher = less target engagement (more negative = stronger competition), active = hit call of the paper (q ≤ 0.05, log2 ratio ≤ -1)
Details in all cases: compound concentration: 200 uM; treatment time: 3 h
USP42 = target: T1, USP42 (UniProt Q9H9J4)
T1 sequence (whole entry): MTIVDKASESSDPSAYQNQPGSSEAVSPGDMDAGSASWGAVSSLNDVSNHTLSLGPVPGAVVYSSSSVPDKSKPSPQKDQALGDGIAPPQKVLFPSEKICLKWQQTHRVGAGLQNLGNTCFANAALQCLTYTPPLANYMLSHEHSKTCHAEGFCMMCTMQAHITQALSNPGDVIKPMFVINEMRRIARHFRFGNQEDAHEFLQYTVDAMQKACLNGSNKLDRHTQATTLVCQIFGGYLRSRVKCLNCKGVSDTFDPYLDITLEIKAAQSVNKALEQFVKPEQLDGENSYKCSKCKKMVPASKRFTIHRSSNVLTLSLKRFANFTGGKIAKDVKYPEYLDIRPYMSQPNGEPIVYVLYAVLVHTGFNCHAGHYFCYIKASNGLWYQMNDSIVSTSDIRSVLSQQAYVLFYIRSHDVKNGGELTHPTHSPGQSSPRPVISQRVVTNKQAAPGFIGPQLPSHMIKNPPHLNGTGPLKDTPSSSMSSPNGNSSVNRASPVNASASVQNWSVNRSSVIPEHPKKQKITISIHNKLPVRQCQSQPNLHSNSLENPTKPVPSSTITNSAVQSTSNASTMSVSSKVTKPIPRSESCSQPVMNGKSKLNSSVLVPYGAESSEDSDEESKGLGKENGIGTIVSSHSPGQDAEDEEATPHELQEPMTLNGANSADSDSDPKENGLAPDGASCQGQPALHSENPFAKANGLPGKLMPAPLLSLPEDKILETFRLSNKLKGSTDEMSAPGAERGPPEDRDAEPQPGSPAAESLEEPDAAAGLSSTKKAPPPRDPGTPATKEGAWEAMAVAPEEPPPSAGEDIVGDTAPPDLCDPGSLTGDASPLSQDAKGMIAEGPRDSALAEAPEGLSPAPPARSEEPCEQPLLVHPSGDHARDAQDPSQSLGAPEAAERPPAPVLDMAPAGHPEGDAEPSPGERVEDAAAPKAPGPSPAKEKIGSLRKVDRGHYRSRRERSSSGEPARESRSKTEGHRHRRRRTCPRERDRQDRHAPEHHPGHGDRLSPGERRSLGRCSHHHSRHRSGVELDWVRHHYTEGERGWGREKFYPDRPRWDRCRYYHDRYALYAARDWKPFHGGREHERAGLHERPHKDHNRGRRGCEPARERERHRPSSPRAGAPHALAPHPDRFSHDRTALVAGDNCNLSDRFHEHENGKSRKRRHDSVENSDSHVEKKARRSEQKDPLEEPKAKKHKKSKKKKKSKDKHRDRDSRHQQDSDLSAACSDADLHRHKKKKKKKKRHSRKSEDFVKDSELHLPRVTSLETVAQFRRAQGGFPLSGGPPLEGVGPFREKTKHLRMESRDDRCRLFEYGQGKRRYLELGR
Outline: (§1)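 HEK293T lysate (495 µg per sample, in Tris/CHAPS/IGEPAL buffer with protease inhibitors) was treated in triplicate with fragment at 200 µM or with DMSO for 3 h. It was then treated with Biotin-Ahx-Ub-VS (0.5 µM final) for 1 h. Labelled DUBs were NeutrAvidin-enriched, digested with LysC and trypsin, and run by diaPASEF LC-MS/MS. Spectronaut label-free quantities were global-median-normalised. Values are average log2 ratios fragment/DMSO by unpaired t-test, using proteins with ≥2 unique peptides.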

USP46 = USP46 (UniProt P62068)
Outline: as §1

USP47 = target: T2, USP47 (UniProt Q96K76)
T2 sequence (whole entry): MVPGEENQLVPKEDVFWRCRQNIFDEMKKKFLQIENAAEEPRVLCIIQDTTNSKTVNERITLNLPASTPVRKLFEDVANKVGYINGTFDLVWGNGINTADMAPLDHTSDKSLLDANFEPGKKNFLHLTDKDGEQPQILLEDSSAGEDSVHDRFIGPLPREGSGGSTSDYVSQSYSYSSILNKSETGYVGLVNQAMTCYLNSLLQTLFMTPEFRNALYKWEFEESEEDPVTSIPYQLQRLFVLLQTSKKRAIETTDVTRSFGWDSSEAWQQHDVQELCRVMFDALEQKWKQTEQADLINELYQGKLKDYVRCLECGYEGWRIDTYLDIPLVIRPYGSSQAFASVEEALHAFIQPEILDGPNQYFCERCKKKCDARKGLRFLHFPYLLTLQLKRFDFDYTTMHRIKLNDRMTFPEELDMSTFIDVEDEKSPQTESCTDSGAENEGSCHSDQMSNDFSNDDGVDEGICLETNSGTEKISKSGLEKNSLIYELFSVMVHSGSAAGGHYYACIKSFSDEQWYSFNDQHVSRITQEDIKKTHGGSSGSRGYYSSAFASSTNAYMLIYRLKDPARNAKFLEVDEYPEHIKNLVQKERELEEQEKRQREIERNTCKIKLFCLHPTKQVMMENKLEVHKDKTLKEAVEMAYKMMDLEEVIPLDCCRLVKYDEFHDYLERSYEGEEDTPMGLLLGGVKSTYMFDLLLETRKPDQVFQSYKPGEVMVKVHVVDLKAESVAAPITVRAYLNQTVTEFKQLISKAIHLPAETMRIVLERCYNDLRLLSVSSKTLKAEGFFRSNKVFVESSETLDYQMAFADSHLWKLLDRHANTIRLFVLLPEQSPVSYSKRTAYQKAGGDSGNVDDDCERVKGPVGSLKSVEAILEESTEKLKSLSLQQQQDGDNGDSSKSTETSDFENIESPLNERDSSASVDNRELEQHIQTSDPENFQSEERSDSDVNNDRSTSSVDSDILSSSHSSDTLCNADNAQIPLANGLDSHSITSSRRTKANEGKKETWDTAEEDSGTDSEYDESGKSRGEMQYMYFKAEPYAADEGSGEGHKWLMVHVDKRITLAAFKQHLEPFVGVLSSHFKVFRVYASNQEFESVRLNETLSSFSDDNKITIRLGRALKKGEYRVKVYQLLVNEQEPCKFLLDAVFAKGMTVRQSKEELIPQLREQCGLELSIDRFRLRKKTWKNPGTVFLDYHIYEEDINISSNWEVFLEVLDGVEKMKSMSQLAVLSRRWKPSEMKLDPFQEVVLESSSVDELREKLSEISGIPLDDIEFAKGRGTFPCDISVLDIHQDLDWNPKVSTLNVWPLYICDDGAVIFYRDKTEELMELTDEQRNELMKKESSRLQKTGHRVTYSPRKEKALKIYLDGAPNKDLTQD
Outline: as §1

USP48 = target: T3, USP48 (UniProt Q86UV5)
T3 sequence (whole entry): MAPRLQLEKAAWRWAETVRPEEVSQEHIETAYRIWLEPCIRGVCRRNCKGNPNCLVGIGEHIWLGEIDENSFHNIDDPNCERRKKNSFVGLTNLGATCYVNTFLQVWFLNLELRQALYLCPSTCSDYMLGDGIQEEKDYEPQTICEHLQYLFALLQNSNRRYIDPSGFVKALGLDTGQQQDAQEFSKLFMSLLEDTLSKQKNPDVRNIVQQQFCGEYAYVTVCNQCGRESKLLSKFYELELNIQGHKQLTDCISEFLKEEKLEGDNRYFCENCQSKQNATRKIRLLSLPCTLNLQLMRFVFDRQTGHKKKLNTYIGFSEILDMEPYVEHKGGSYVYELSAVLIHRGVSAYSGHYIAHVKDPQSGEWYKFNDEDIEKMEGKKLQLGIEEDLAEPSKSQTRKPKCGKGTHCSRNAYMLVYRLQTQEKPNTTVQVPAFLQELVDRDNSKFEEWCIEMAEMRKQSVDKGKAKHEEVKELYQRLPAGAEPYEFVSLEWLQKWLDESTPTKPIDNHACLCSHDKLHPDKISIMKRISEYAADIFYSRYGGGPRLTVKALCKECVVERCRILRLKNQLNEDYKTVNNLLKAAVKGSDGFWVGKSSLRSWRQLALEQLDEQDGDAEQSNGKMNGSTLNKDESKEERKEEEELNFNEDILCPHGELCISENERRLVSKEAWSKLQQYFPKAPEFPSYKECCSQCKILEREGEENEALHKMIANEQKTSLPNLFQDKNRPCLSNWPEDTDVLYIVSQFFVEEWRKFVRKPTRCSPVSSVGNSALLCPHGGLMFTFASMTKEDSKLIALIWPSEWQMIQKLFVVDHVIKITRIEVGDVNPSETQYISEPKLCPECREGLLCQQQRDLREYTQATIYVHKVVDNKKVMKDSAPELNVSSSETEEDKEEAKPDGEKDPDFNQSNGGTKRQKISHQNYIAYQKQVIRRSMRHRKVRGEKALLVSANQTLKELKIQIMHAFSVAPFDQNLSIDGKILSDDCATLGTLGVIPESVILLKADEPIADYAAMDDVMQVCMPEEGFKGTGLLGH
Outline: as §1

USP5 = target: T4, USP5 (UniProt P45974)
T4 sequence (whole entry): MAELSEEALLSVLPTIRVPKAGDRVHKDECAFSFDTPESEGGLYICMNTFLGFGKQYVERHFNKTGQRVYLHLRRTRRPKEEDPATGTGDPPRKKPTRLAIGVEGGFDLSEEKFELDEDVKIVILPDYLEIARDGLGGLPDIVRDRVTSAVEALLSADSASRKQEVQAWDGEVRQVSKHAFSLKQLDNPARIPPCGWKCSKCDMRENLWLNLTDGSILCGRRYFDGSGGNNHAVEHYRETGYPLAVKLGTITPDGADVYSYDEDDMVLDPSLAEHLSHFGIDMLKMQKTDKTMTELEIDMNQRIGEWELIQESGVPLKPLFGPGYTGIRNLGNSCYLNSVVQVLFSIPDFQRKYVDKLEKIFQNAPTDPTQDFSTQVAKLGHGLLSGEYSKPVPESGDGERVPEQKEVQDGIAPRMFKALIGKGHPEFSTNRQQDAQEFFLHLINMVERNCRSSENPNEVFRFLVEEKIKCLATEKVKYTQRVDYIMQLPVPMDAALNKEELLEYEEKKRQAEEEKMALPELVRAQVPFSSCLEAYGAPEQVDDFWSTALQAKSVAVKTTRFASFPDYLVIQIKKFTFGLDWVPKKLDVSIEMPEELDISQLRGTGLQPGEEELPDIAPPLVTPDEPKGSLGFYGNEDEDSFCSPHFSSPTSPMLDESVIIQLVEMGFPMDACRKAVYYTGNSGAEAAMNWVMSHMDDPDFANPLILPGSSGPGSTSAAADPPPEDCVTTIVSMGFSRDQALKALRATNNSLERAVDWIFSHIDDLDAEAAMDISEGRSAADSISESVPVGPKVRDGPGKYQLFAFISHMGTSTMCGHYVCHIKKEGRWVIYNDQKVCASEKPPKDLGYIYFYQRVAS
Outline: as §1

USP54 = USP54 (UniProt Q70EL1)
Outline: as §1

USP7 = USP7 (UniProt Q93009)
Outline: as §1

USP8 = target: T5, USP8 (UniProt P40818)
T5 sequence (whole entry): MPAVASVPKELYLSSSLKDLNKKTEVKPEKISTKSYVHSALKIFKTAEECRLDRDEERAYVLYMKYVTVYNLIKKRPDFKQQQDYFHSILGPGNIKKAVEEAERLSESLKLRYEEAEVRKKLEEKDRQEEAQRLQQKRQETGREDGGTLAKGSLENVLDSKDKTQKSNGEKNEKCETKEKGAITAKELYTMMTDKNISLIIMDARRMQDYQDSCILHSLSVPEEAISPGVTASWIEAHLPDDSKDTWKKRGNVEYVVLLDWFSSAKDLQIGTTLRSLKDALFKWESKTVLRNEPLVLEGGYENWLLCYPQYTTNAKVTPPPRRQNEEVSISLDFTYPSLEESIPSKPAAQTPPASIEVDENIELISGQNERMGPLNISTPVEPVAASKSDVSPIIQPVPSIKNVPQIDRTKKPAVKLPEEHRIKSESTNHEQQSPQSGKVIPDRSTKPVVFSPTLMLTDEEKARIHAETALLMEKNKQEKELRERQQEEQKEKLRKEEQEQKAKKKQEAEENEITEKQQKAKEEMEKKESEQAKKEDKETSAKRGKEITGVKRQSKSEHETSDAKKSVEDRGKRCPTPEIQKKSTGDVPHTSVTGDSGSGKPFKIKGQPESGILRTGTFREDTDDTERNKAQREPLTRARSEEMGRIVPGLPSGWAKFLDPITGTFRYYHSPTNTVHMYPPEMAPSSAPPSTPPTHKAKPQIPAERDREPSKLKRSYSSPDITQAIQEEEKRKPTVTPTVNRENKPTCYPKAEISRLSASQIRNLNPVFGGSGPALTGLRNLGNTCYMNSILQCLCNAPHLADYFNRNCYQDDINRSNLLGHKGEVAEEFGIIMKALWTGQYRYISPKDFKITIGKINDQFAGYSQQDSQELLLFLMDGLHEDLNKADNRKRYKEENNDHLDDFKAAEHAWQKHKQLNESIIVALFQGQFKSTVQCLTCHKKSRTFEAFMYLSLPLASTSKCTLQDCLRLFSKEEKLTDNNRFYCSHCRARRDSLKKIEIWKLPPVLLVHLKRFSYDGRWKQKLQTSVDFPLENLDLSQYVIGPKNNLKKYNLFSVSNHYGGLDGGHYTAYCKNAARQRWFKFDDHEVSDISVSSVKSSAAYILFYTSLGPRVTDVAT
Outline: as §1

USP9X = USP9X (UniProt Q93008)
Outline: as §1

UniProt O00487 = target: UniProt O00487
Outline: as §1

Measured: log2 ratio of Biotin-Ahx-Ub-VS probe labelling

Chain of UniProt O00487 (O00487 whole entry): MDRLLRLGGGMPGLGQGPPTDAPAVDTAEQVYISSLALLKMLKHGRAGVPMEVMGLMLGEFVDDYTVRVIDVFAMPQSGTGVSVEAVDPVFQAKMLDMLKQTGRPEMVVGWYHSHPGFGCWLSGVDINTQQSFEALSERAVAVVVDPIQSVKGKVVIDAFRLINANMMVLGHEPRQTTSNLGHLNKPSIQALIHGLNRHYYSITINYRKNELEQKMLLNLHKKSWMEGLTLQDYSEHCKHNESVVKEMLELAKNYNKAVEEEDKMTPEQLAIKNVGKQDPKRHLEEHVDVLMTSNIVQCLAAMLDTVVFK
Chain of USP54 (Q70EL1 whole entry): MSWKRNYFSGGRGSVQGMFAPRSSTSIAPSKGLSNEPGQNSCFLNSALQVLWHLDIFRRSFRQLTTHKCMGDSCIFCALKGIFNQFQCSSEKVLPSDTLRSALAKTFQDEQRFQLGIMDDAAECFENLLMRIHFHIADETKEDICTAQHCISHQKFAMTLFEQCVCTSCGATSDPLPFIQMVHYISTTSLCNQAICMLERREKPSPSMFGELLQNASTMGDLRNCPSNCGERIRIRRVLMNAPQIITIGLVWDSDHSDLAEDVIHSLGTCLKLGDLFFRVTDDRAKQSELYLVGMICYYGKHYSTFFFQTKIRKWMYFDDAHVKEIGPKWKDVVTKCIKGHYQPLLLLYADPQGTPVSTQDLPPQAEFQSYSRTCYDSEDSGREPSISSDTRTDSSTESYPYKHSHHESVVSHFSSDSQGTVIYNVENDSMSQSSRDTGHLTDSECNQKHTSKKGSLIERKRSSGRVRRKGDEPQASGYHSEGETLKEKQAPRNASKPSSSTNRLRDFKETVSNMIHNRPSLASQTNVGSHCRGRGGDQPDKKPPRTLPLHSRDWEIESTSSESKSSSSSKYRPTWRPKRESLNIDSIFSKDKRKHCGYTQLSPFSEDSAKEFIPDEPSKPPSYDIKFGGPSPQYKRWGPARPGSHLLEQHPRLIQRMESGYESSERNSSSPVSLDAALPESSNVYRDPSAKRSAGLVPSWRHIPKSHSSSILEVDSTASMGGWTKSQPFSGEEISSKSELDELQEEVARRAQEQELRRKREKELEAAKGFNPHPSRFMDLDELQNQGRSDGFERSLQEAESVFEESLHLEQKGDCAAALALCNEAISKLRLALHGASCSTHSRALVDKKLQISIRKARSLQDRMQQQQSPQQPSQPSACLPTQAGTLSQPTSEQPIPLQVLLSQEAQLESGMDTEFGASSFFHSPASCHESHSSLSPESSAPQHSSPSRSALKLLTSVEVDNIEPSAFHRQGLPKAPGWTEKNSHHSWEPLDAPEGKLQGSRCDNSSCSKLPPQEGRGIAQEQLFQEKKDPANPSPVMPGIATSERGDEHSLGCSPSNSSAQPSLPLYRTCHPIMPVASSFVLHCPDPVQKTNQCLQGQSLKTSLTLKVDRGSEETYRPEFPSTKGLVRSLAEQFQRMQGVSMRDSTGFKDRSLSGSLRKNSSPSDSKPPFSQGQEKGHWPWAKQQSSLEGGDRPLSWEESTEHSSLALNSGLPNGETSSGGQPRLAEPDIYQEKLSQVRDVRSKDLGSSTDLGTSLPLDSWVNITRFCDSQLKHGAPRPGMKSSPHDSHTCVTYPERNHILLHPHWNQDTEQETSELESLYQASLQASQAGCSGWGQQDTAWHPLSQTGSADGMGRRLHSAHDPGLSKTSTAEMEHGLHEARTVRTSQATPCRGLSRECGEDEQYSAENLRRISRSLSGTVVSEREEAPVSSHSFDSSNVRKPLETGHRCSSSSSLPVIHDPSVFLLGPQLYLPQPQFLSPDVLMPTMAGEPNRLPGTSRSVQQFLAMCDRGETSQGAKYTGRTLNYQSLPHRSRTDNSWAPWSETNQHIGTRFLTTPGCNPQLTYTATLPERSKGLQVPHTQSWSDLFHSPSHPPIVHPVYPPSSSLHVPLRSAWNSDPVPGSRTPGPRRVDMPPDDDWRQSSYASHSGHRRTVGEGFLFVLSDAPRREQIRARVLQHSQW
Chain of USP46 (P62068 whole entry): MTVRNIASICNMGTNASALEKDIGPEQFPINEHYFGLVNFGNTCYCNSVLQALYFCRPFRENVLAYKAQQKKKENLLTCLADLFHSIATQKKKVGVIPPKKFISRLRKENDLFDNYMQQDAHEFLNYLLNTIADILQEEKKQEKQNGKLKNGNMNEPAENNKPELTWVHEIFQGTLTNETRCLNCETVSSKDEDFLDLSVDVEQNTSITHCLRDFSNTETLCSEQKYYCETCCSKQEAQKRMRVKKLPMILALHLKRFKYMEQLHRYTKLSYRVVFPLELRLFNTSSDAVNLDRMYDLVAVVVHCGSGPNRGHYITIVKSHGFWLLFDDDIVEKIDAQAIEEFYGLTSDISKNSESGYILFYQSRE
Chain of USP7 (Q93009 whole entry, looked up): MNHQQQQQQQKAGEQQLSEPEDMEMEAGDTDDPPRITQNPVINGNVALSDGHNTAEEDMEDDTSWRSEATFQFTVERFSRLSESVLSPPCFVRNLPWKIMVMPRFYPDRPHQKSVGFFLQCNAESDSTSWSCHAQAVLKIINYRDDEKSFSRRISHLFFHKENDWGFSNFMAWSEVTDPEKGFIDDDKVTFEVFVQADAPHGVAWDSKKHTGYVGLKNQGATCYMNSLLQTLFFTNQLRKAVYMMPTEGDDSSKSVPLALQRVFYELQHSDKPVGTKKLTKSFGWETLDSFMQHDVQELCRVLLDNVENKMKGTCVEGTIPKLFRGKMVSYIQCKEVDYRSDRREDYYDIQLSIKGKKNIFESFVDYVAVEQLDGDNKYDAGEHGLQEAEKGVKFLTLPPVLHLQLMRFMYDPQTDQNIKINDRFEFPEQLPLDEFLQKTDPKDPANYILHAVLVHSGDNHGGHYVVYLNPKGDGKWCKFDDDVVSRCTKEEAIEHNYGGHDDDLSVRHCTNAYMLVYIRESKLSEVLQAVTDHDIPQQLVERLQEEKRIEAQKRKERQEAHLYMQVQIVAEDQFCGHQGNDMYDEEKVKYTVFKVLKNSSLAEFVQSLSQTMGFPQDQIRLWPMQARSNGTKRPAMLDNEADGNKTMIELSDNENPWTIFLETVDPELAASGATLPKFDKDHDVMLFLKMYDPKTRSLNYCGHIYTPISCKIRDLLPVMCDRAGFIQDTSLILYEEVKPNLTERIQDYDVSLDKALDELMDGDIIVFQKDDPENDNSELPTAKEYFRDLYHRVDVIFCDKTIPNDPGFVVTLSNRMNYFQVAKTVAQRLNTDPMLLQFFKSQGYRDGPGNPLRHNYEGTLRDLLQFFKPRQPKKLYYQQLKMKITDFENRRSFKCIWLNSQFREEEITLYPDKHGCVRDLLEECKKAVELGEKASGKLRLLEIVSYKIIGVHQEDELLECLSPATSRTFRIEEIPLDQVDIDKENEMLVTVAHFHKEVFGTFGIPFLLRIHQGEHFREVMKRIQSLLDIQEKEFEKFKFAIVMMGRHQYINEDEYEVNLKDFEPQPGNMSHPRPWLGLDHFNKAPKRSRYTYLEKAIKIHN

O=C(CCl)N[C@H]1CCS(=O)(=O)c2ccccc21
inactive: USP42 0.186 | USP46 0.0271 | USP47 -0.0612 | USP48 -0.022 | USP5 -0.472 | USP54 -0.274 | USP7 -0.346 | USP8 -0.0621 | USP9X -0.14 | UniProt O00487 -0.0201
